From PubChem BioAssay
Compounds with a hit are over-represented: about 9.9% of the library has one in this group of screens.
HPGD block: HPGD (human) dehydrogenase inhibition | P15428 | purified HPGD, NADH fluorescence kinetic, PGE2 substrate | Potency, µM, most hits filed as inhibitors | 150,000 tested, 4.3% active
Target sequence (P15428 whole entry, looked up): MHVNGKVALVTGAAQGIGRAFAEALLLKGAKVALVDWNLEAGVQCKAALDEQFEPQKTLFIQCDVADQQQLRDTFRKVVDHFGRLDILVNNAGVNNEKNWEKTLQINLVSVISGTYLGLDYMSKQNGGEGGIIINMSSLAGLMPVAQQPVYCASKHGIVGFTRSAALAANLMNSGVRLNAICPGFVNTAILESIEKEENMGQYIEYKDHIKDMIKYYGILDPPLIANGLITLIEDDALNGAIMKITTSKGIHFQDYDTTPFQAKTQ
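20 nM HPGD preincubated 15 min at room temperature with compound in 50 mM Tris-HCl pH 8, 0.01% Tween 20. Started with 1 mM NAD+ and 30 uM prostaglandin E2; NADH fluorescence (360/450 nm) read 5 times over 30-s intervals, last minus first.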
JMJD2E inh: blocks human JMJD2E demethylase activity. B2RXH2. JMJD2E catalytic domain, FDH-coupled NADH fluorescence (FDH is formaldehyde dehydrogenase). Potency, µM (titrated, usually from 57.1 µM), most hits filed as inhibitors. 230,000 tested, 1.6% active. AID 2147; note: nearly all actives have a fitted effect of over 50% in size
ALDH1A1 block: blocks purified human ALDH1A1 activity; AID 1030; P00352; Potency, µM (highest dose often 75.3 µM), usual class: inhibitors; 220,000 tested, 7.3% active; Purified ALDH1A1, NADH fluorescence, propionaldehyde substrate
Tau FP inhib: inhibitors of human tau fibril formation. P10636. K18 P301L tau heparin fibrillization, Alexa594 FP, 6 h. Potency, µM (top dose mostly 57.7 µM), usual class: inhibitors. 280,000 tested, 0.39% active; active = well fitted curve in the direction sought with a large enough effect; inconclusive = small, poorly fitted or top-dose-only effect, or another doubt; inactive = no such curve, though single readings can be large; an effect the other way counts as inactive or inconclusive; note: nearly all actives have a fitted effect of over 55% in size
Target sequence (P10636 561-689 P618L limits assumed): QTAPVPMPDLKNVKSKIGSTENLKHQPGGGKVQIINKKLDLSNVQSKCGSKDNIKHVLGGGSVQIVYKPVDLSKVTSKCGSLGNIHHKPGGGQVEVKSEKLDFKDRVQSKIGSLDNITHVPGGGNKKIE
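K18 P301L tau (15 uM unlabeled/0.24 uM Alexa 594-labeled, final) + compound + heparin 20 uM final; 100 mM NaOAc pH 7; 6 hr 37 C; ThT 30 uM final added, 1 hr RT; FP ex 555/em 632 nm.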
Tau fluor counter: counter-screen for tau fibril formation inhibitors; tau K18 P301L Alexa594 fluorescence, heparin fibrillization; Potency, µM (highest dose often 57.7 µM); 280,000 tested, 0.93% active; active = well fitted curve in the direction sought with a large enough effect; inconclusive = small, poorly fitted or top-dose-only effect, or another doubt; inactive = no such curve, though single readings can be large; an effect the other way counts as inactive or inconclusive; note: nearly all actives have a fitted effect of over 55% in size
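Human K18 P301L tau (15 uM unlabeled plus 0.24 uM Alexa 594-labeled, final) in 100 mM sodium acetate pH 7 was mixed with compound and 20 uM heparin and incubated 6 hr at 37 C.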
Tau fibril ThT: inhibitors of human tau fibril formation, thioflavin T binding; P10636; recombinant tau K18 P301L (four-repeat tau fragment), heparin-induced fibrillization, ThT fluorescence; Potency, µM (series often up to 57.4 µM), most hits filed as inhibitors; 270,000 tested, 2.1% active; AID 1460; active = well fitted curve in the direction sought with a large enough effect; inconclusive = small, poorly fitted or top-dose-only effect, or another doubt; inactive = no such curve, though single readings can be large; an effect the other way counts as inactive or inconclusive; note: nearly all actives have a fitted effect of over 55% in size
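K18 P301L tau (15 uM + 0.24 uM Alexa 594-tagged), heparin 20 uM, NaOAc pH 7, 6 h 37 C; ThT 30 uM, 1 h RT, ex 450/em 510 nm.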
Hits are given with their value; n = inactive; u = inconclusive; x = no result shown; [ ] = dose if it differs, or a comment. Unless noted, calls come from the whole dose curve; as a rule, active = well fitted inhibition curve with a large enough effect (not every such curve was filed as active); inconclusive = small, poorly fitted or top-dose-only effect, or another doubt; inactive = no such curve, though single readings can be large or run the other way.

SMILES | HPGD block | JMJD2E inh | ALDH1A1 block | Tau FP inhib | Tau fluor counter | Tau fibril ThT
CCN1CCN(C(c2cccc(Cl)c2)c2c(O)cc(C)n(CCOC)c2=O)CC1 (stereo not given) | x | x | x | n | n | u
O=[N+]([O-])c1cc2c(cc1C=Nc1ccccc1)OCO2 | n | n | u | n | n | u
CCOC(=O)N1CCN(C(=O)CSCc2nc(-c3ccccc3F)oc2C)CC1 | n | n | 22µM | n | n | u
COc1ccc(CCNC(=O)C2CCCN(c3ncccn3)C2)cc1 (stereo not given) | x | n | u | n | n | n
Cc1ccc(C(=O)N2CC(C)OC(C)C2)c(Cl)c1 (stereo not given) | 16µM | n | u | n | n | n
CC(=O)Nc1ccc(NC(=O)C2CCC(CNS(=O)(=O)c3cccc4nsnc34)CC2)cc1 (stereo not given) | x | u | u | n | n | n
O=S(=O)(C/C(=C/CO)S(=O)(=O)c1ccccc1)c1ccccc1 | n | n | 12.6µM | u | n | 3.55µM
O=c1/c(=C/c2ccc(O)c([N+](=O)[O-])c2)sc2nc3ccccc3n12 | x | n | n | n | n | 2µM
CCC(Sc1nc2cc(OC)c(OC)cc2c(=O)n1CCc1ccc(Cl)cc1)C(=O)NCCOC (stereo not given) | x | x | x | n | n | n
CCOC(=O)c1c(-c2ncc(C(F)(F)F)cc2Cl)noc1C | x | n | n | n | n | n
COc1ccccc1-c1cn[nH]c1-c1ccc(OCc2ccc(F)cc2)cc1O | x | u | x | u | 10µM[quencher] | n
CCN(CC)S(=O)(=O)c1ccc(N2CCCC2)c(NC(=O)c2ccncc2)c1 | x | n | 16µM | n | n | n
C=CCOC(=O)c1[nH]c2c(c1C)C(=O)CC(c1ccco1)C2 (stereo not given) | n | n | u | n | n | u
COc1ccc(/C=N/NC(=O)c2cccnc2)cc1CSc1ccccn1 | x | n | x | n | n | n
Cc1ccc(-n2c(=O)c3ccc(C(=O)NCc4ccccc4Cl)cc3n(CC(=O)Nc3cccc(F)c3)c2=O)cc1 | x | x | x | 16µM | u | n
N[C@@H](Cc1cc(CP(=O)(O)O)cc(-c2ccccc2Cl)c1)C(=O)O | n | n | n | n | n | n
CCOC(=O)/C(C#N)=C/c1ccc(OC)c(OC)c1 | n | n | u | n | n | n
Cc1ccc(-n2c(SCC(N)=O)nc3c([nH]c4ccccc43)c2=O)cc1 | n | n | 11.2µM | n | n | n
O=C(CN1c2ccccc2Sc2ccccc21)NNC(=O)Nc1ccc(Cl)cc1 | x | n | x | n | 5.6µM[quencher] | x
Cc1cc(Nc2cccc(Cl)c2)nc2ccc(NC(=O)c3ccc(F)cc3Cl)cc12 | x | x | x | u | 4.5µM[quencher] | u
Nc1cc(N)c(OCC(F)(F)F)cc1OCC(F)(F)F | n | u | n | 13µM | u | 3.2µM
CSc1nc2c(c(=O)[nH]1)C(c1ccccc1Cl)CC(=O)N2 (stereo not given) | x | n | 12.6µM | n | n | n
CCOC(=O)c1c(-c2ccccc2)csc1NC(=O)c1cc(-c2cccc(OC)c2)on1 | x | x | x | u | n | 31.6µM
Cc1ccc2nc(COc3ccccc3NC(=O)c3ccc(F)cc3)cc(=O)n2c1 | x | x | x | n | n | n
CCOc1ccc(N2C(=O)CC(NCCNc3ccc(C(=O)c4cccs4)cc3)C2=O)cc1 (stereo not given) | x | u | 22.4µM | n | u | u
SMILES | HPGD block | JMJD2E inh | ALDH1A1 block | Tau FP inhib | Tau fluor counter | Tau fibril ThT
CCOc1ccc(OCC)c(C2C(C#N)=C(N)N(c3cccnc3)C3=C2C(=O)CC(C)(C)C3)c1 (stereo not given) | n | u | 3.5µM | n | n | u
COc1ccc(CNC(=O)C(c2ccc(C)o2)N(Cc2cccs2)C(=O)Cc2cccs2)cc1 (stereo not given) | n | n | 3.55µM | n | n | n
COC(=O)c1ccc(NC(=O)CSc2nc(C)cc(C)c2C(=O)Nc2ccccc2)cc1 | x | x | x | u | n | n
O=C(O)/C=C\C(=O)NCc1cccnc1 | x | n | n | n | n | n
O=C1NC(=Nc2ccccc2)S/C1=C/c1cccs1 | x | n | n | n | n | n
C=CCNC(=S)Nc1sc2c(c1C(=O)OCC)CCN(C(=O)OCC)C2 | n | n | 20µM | n | n | n
O=C1c2ccccc2C(=O)N1CSc1nnnn1-c1ccccc1 | n | n | u | n | n | n
Cc1[nH]c2ccccc2c1C(=O)CN1CCN(C2CCCCC2)CC1 | n | n | 13µM | n | n | n
C/C(=N\NC(=S)NC1CCCCC1)c1ccc(C#N)cc1 | n | n | n | n | n | n
CCCOc1ccc(/C=C/C(=O)Nc2sc(C)c(C)c2C(=O)OCC)cc1OC | x | x | x | u | n | 28.2µM
COc1ccccc1OCCn1cc(C(=O)c2ccco2)c2ccccc21 | u | u | u | n | u | n
CC(C)NC(=O)c1cc2cc([N+](=O)[O-])ccc2s1 | n | n | n | n | n | n
CC(=O)Cc1nnn(-c2cc(C)on2)n1 | x | n | x | n | n | n
Cc1cc(C)nc(SCc2nnc(SCC#N)n2-c2cccc(Cl)c2)n1 | 16µM | n | n | n | n | n
Cc1ccccc1CSc1nc2c([nH]c3ccccc32)c(=O)n1-c1ccccc1 | x | x | x | n | n | n
CCOC(=O)c1c(N)sc(C(=O)N2CCCCC2)c1C | 8.91µM | n | u | n | n | n
COc1ccccc1C(=O)CSc1ccccn1 | x | n | n | n | n | n
CC1CCCCN1C(=O)c1cc(F)c(F)cc1Cl (stereo not given) | 20µM | n | n | n | n | n
Cc1ccc(C)c(N=Nc2nc3ccccc3n2C)c1 | n | n | n | n | u | 5.62µM
C[C@@H](O)CNC(C)(C)CC(=O)N[C@@H]1CCc2ccccc2N(Cc2ccc(-c3ccccc3-c3nn[nH]n3)cc2)C1=O | n | x | n | n | n | n
O=C(Nc1cccc(Cl)c1Cl)c1cc2nc(-c3ccc4c(c3)OCO4)cc(C(F)(F)F)n2n1 | x | x | x | n | n | n
CCCCS(=O)(=O)c1oc(-c2ccc(F)cc2)nc1S(=O)(=O)c1ccccc1 | x | x | x | n | n | n
O=C(Nc1ccc(-c2nc3ccccc3[nH]2)cc1)c1cccc(N2C(=O)CCC2=O)c1 | u | u | u | n | n | u
c1ccc(Cc2nc3ccccc3o2)cc1 | n | n | n | n | n | n
Cc1ccc(NC(=O)CSc2nc(=O)n(Cc3cccnc3)c3c2CCC3)cc1F | x | x | x | n | n | n
NC(=O)CNC(=O)[C@@H]1CC2(CC(c3ccc(Cl)cc3)=NO2)CN1C(=O)c1ccccc1 (stereo not given in full) | n | n | 28µM | n | n | n
CC(C)c1ccc2oc(-c3cc(NC(=O)c4cccnc4)ccc3Cl)nc2c1 | x | x | x | 7.9µM | u | n
O=C(NCC1CCCO1)C(c1cccs1)N(C(=O)Cn1nnc(-c2cccs2)n1)C1CCCC1 (stereo not given) | n | n | n | n | n | n
